Source: PubChem BioAssay (National Center for Advancing Translational Sciences (NCATS))
DRD3 agonist = qHTS of D3 Dopamine Receptor Agonist: qHTS | D(3) dopamine receptor (Homo sapiens), P35462 | D3R DiscoveRx beta-arrestin cells, luminescence, 90 min | max activation, % | hit rate 0.58% among 410,000; in the data active = max activation above about 30%
Target sequence (P35462 whole entry, looked up): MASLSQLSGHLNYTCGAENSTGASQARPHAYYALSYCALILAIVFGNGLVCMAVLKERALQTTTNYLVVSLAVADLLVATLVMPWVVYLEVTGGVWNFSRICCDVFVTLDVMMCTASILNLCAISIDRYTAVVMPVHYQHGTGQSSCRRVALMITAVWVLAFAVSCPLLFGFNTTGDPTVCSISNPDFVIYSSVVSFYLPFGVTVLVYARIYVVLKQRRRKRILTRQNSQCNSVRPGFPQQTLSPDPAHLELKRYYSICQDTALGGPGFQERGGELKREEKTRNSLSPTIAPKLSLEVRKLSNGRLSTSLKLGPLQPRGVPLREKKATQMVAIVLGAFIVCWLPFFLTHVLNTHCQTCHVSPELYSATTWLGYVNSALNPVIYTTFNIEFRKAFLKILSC
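Cells at 1500/well, incubated overnight, then treated with pinned compounds (dopamine as control) for 90 min at 37 degrees C. DiscoveRx reagent added for 30 - 60 minutes at room temperature; luminescence read.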
TRPML1 inh = qHTS for Inhibitors of the Human Mucolipin Transient Receptor Potential 1 (TRPML1). Mucolipin-1 (Homo sapiens), Q9GZU1. TRPML1-inducible cells, Ca2+ dye fluorescence, FDSS; active compounds read low; inhibition of EC80 agonist-evoked calcium signal. activity change, negative = inhibition, % (test concentration not listed). hit rate 0.02% among 390,000; in the data active = activity change below about -50%; inconclusive = between about -30% and that limit;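 note: stimulus is agonist 54-4 at its EC80 concentration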
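Calcium fluorescence in TRPML1-DL cells induced overnight with Tet: a 110 s read after compound pin addition, then a 110 s antagonist read after challenge with 54-4 at 4 uM final (EC80).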
TRPML1 agonist = qHTS for Agonists of the Human Mucolipin Transient Receptor Potential 1 (TRPML1); Mucolipin-1 (Homo sapiens), Q9GZU1; TRPML1-expressing cells, Ca2+ dye fluorescence, FDSS; activation, % (concentration not given with the values); hit rate 0.12% among 410,000; AID 624414, 2012; in the data active = activation above about 50%; inconclusive = mostly about 30% to 49%
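In this qHTS format, compounds were pin-transferred onto Ca8-dye-loaded TRPML1-DL cells induced with Tet overnight, and intracellular Ca2+ fluorescence was recorded kinetically for 110 s after a 10 s baseline. A subsequent 4uM final 54-4 (EC80) addition followed by a second 110 s read served as the antagonist phase.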
DRD3 antagonist = qHTS of D3 Dopamine Receptor Antagonist: qHTS; D(3) dopamine receptor (Homo sapiens), P35462; D3R cells, DiscoveRx beta-arrestin luminescence, antagonist mode; active compounds read low; max response, negative = inhibition, %; hit rate 2.5% among 360,000; in the data active = max response below about -50%; inconclusive = no clear call, values can overlap the other calls
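Cells expressing the human receptor were seeded at 1500 cells/well, incubated overnight at 37 degrees C in 5% CO2, then exposed to library compounds with dopamine controls for 90 minutes at 37 degrees C before luminescent detection.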
Of the large screens only hits and unclear results are named; the others gave an inactive call. The list is not random: actives were taken first. Their share in the collection is about 2.9%.

Clc1ccc(OCCOCCOc2cccc3cccnc23)c(Br)c1	none
Oc1cc(O)c(/C=C/c2ccnc3ccccc23)c(O)c1	none (no result: DRD3 agonist, TRPML1 inh, DRD3 antagonist)
CCOC(=O)c1nnn(C(CC)C(=O)Nc2ccc(F)cc2)c1C(=O)OCC (stereo not given)	none (no result: DRD3 antagonist)
CC(C)c1ccc(C(=O)CC2(O)C(=O)N(CCc3ccccc3)c3ccc(Cl)cc32)cc1 (stereo not given)	none (no result: DRD3 antagonist)
O=C(NCc1ccc(F)cc1)c1cc(C2CCCN(C(=O)c3cccs3)C2)on1 (stereo not given)	none (no result: TRPML1 inh)
CCC1(C)Cc2ccccc2-c2nc(NN)[nH]c(=O)c21 (stereo not given)	none
Cc1ccc(CN2CCN(Cc3ccccc3C(F)(F)F)CC2)cc1	DRD3 antagonist -72
CCc1nnc(NC(=O)c2ccc(S(=O)(=O)N(CC)Cc3ccccc3)cc2)o1	DRD3 antagonist -99
CCN(CC)C(=O)c1ccc2c(c1)N(Cc1ccc(C(F)(F)F)cc1)C(=O)c1ccccc1S2	none (no result: DRD3 antagonist)
C[C@H](NC(=O)c1[nH]cnc1C(=O)Nc1ccc(CNC(=O)OC(C)(C)C)cc1)C(=O)OC(C)(C)C	DRD3 agonist 39
Cc1nc(NCCc2ccc(F)cc2)c2nnn(Cc3ccccc3)c2n1	none
CC1C(=O)CC(c2ccccc2)N(C)C1c1ccccc1 (stereo not given)	DRD3 antagonist -79
Cc1cc(/C=C/c2c(C)cnc3ccccc23)ccc1N(C)C	none (no result: DRD3 agonist, TRPML1 inh, DRD3 antagonist)
N#Cc1cc([N+](=O)[O-])c(-n2nnc3ccccc32)c([N+](=O)[O-])c1	DRD3 antagonist -58
CCN1CCCC1CNC(=O)c1ccccc1Cl (stereo not given)	none
CC1(C)Cc2c(C#N)c(N3CCN(C(=O)c4ccco4)CC3)nc(Cc3ccccc3)c2CO1	DRD3 agonist 30
COc1ccccc1C1CCN(Cc2cccc([N+](=O)[O-])c2)CC1	DRD3 antagonist -95
Cc1ccc(-c2cc(C3C4C=CCC(C)C4C(=O)N3Cc3ccccc3)ccc2F)cc1 (stereo not given)	none (no result: DRD3 agonist, DRD3 antagonist)
CS(=O)(=O)c1ccc(C(=O)OCC(=O)N2CCc3ccccc32)cc1[N+](=O)[O-]	none (no result: DRD3 agonist, TRPML1 inh, DRD3 antagonist)
CN(C)CCN1CCN(C2CN(Cc3cn(Cc4ccc(Cl)cc4)nn3)S(=O)(=O)C2)CC1 (stereo not given)	DRD3 antagonist -51 (no result: TRPML1 inh)
O=C(CCN1CCCC1)Nc1cccc(Br)c1	none
CN(CCOCCOc1ccc(F)cc1)Cc1ccccc1	DRD3 antagonist -89
O=C(C[n+]1cccc2cccc(O)c21)c1ccc(Cl)cc1	none (no result: DRD3 agonist, TRPML1 inh, DRD3 antagonist)
Cc1cccc(-c2cc(C(=O)O)c3c(-c4ccc(F)cc4)[nH]nc3n2)c1	none (no result: DRD3 antagonist)
CC1=C(C(=O)Nc2ccc(C)cc2C)C(c2ccc(O)cc2)n2nnnc2N1 (stereo not given)	none (no result: DRD3 antagonist)
CCCSc1ccc([C@@H]2[C@@H]3C(=O)N(CC)C(=O)[C@@H]3[C@]3(C(=O)OC)CCCCN23)cc1OC	none
CC(C)CNC(=O)C(=O)NCCC1CCCCN1S(=O)(=O)c1cccs1 (stereo not given)	none
CCCCn1c(SCC(=O)N2CCC(C)CC2)nc2ccsc2c1=O	DRD3 agonist 30.2
CCOc1ccc(CN2CCN(Cc3cc4c(cc3Cl)OCO4)CC2CCO)cc1 (stereo not given)	DRD3 antagonist -64
COc1ccccc1/C=C/C(=O)OC(C)CN1CCOCC1 (stereo not given)	DRD3 antagonist -83
COc1ccc(-c2cc(=O)[nH]c(=S)[nH]2)cc1	DRD3 antagonist -50
Cc1oc(-c2ccc(C(=O)Nc3ccccc3F)cc2)nc1COc1ccccc1	none (no result: DRD3 antagonist)
CN(C)CCC=C1c2ccccc2C(C)(C)c2ccccc21	none (no result: TRPML1 inh, TRPML1 agonist, DRD3 antagonist)
COc1ccccc1C(=O)Nc1ccc(-c2cc(C(F)(F)F)nn2-c2ccccc2)cc1	none (no result: DRD3 antagonist)
CCN(CC)S(=O)(=O)c1ccc(NC(=O)CC(NC(C)=O)c2ccccc2)cc1 (stereo not given)	DRD3 antagonist -78
CN(CCOCCOc1ccc(Cl)cc1Br)Cc1ccccc1	DRD3 antagonist -64
CCOC(=O)c1ccc(OC(=O)c2cn(-c3ccc(C)cc3)c(=O)c3ccccc23)cc1	none (no result: DRD3 antagonist)
CCCc1nc2c3ccccc3ccn2c1Cc1cccc(F)c1	DRD3 antagonist -90 (no result: TRPML1 inh)
Nc1nc(CN2CCN(c3ccccc3F)CC2)nc(N2CCCc3ccccc32)n1	DRD3 agonist 32
CCCn1c(SCC(=O)N2CCN(c3ccccc3)CC2)nc2ccccc2c1=O	none
O=C(NCCN1CCCC1)c1ccc(Cl)cc1	DRD3 antagonist -98.4
COc1ccc(Cc2c(C(C)(C)C)nc3cc(C)c(Br)c(C)n23)c(C)c1	none (no result: TRPML1 inh)
NC(=O)c1c(NC(=O)c2noc3c2CCCC3)sc2c1CCCC2	none (no result: DRD3 antagonist)
COc1cc2c(NC3CCN(C)CC3)nc(N3CCCN(C)CC3)nc2cc1OCc1ccccc1	none (no result: DRD3 agonist, TRPML1 inh, DRD3 antagonist)
NCCNc1ccc([N+](=O)[O-])c(Sc2nc3ccccc3[nH]2)c1	none
CCC(C(=O)NCCc1ccc(C)cc1)n1nc(C)c2c(C)n(-c3ccccc3)nc2c1=O (stereo not given)	DRD3 antagonist -78.8
O=C(NC1CC2CCCC(C1)N2Cc1ccc(F)cc1)c1ccc(F)cc1 (stereo not given)	DRD3 antagonist -108 (no result: TRPML1 inh, TRPML1 agonist)
Cc1c(C)c2ccc(OCC(=O)N3CC[C@@]4(O)CCCC[C@H]4C3)cc2oc1=O	DRD3 agonist 33 (no result: TRPML1 inh, TRPML1 agonist)
CS(=O)(=O)c1ccc(C(=O)OCC(=O)NCC2CCCO2)cc1[N+](=O)[O-] (stereo not given)	none (no result: DRD3 agonist, TRPML1 inh, DRD3 antagonist)
O=C(NNC(=O)c1sc2cccc(Cl)c2c1Cl)Nc1ccccc1	none
C[C@H]1Cn2cnc(C(=O)Nc3ccc(CNC(=O)OC(C)(C)C)cc3)c2C(=O)N1	none (no result: TRPML1 inh, TRPML1 agonist)
Cc1cc(C)cc(N=Cc2[nH]c3ccc(Br)c(Cl)c3c2O)c1	DRD3 antagonist inconclusive
O=C(O)[C@@H]1[C@H]2C[C@H]3c4[nH]c5ccccc5c4CCN3C[C@@H]2CC[C@@H]1O	DRD3 antagonist -61
Cc1ccc(CN2CCN(Cc3cccc4c3OCO4)CC2CCO)cc1 (stereo not given)	DRD3 antagonist -94
CCCCCCCCCCCCCCCCCCN(CCCCCCCCCCCCCCCCCC)c1ccc(/C=C/c2ccc(C=O)cc2)cc1	none (no result: DRD3 agonist, TRPML1 inh, DRD3 antagonist)
Cc1ccc(C(Nc2ccccn2)c2ccc3cccnc3c2O)cc1 (stereo not given)	none (no result: DRD3 antagonist)
CCOC(=O)CCC(NC(=O)c1cncc(O)c1)C(=O)OCC (stereo not given)	DRD3 antagonist -65
Cc1ccccc1C(=O)OCCN(C)Cc1ccccc1	DRD3 antagonist -70
CSc1cccc(NC(=S)N(CCCN2CCCC2)Cc2cccn2Cc2ccc(Cl)cc2)c1	DRD3 antagonist inconclusive
O=[N+]([O-])c1ccc(C2=NN(c3ccccc3)C(c3ccco3)C2)cc1 (stereo not given)	TRPML1 agonist 55
CCCCN(CC)S(=O)(=O)c1ccc(C(=O)Nc2nnc(-c3cccs3)o2)cc1	DRD3 antagonist -57
CCC(C)c1ccccc1OCCCCN1CCCC1 (stereo not given)	DRD3 antagonist -72
